Source: PubChem (The Scripps Research Institute Molecular Screening Center)
PP5 inh: inhibitors of human protein phosphatase 5 (PP5); AID 1987; hit rate 0.18% among 320,000; inhibition, % at 6.7 µM; P53041; purified PP5c, OMFP substrate fluorescence;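 active = inhibition above the campaign's mean inhibition across all tested compounds plus 3 SD, cut at about 9.5% in these data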;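 also: 0% = DMSO only and 100% = 100 µM cantharidin control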
PAFAH2 inh: PAFAH2 (human) inhibition. Q99487. recombinant PAFAH2, FP-rhodamine activity probe, fluorescence polarization. inhibition, % at 3.39 µM. hit rate 0.99% among 340,000;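 active = inhibition above the mean over all tested compounds plus 3 SD, cut at about 30% in these data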;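 also: inhibitors block probe labeling of enzyme so polarization drops; 0% = enzyme with DMSO and 100% = wells lacking PAFAH2 protein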
PP1 counter: counter-screen for PP5 inhibitors: inhibitors of human PP1-alpha; P62136; purified PP1alpha, OMFP fluorescence; inhibition, % at 6.7 µM; hit rate 0.9% among 320,000; AID 2235;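 active = inhibition above the mean inhibition of all tested compounds plus 3 SD, computed separately for each screening campaign, cut at about 15% in these data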
PAFAH1B2 FP inh: inhibitors of human PAFAH1B2; P68402; recombinant PAFAH1B2, FP-rhodamine activity probe, fluorescence polarization; inhibition, % at 3.39 µM; hit rate 1.2% among 340,000; AID 492953;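 active = inhibition above the mean of all tested compounds plus 3 SD, cut at about 24% in these data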;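 also: 0% = enzyme with DMSO and 100% = wells lacking PAFAH1B2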
PAFAH1B3 FP inh: PAFAH1B3 (human) inhibition. inhibition, % at 3.39 µM. AID 492972. hit rate 0.28% among 340,000. recombinant PAFAH1B3, FP-rhodamine probe, fluorescence polarization. Q15102;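 active = inhibition above the screen-wide average of all tested compounds plus 3 SD, cut at about 25% in these data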;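 also: 0% = enzyme with DMSO only and 100% = wells lacking PAFAH1B3 protein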
pPAFAH inh: inhibitors of human plasma PAF acetylhydrolase (pPAFAH); Q13093; recombinant pPAFAH, FP-rhodamine probe fluorescence polarization; inhibition, % at 3.39 µM; hit rate 1.5% among 330,000; AID 463082;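 active = inhibition above the mean inhibition across the screen plus 3 SD, cut at about 25% in these data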;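 also: inhibitors block binding of the rhodamine activity-based probe so polarization drops; 0% = enzyme with DMSO and 100% = wells lacking pPAFAH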
Target sequence (Q13093 whole entry, looked up): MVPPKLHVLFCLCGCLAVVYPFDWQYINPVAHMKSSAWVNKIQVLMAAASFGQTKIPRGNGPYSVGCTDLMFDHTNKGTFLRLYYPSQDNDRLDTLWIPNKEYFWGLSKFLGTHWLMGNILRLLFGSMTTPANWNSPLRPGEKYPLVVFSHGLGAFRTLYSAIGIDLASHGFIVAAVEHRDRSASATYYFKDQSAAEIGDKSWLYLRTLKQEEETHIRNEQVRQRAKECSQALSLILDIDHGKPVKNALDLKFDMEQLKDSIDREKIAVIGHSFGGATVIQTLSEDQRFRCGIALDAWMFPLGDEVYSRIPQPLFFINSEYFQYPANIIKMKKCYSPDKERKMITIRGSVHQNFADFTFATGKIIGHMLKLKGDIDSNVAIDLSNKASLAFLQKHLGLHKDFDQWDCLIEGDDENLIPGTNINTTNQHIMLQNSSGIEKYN
Starred values were filed as active, the others as inactive. Shown are actives, neighbours in structure and some others; about 3.4% of the full set was active somewhere.

Screening Cc1ccc2nc(/C(C#N)=C/c3ccccc3C(=O)O)[nH]c2c1 returned PP5 inh -1, PAFAH2 inh 2, PP1 counter -1, PAFAH1B2 FP inh 7, PAFAH1B3 FP inh 4 and pPAFAH inh 9.
`CC1CCN(S(=O)(=O)c2cccc(C(N)=O)c2)CC1` gave PP5 inh 0, PAFAH2 inh 2, PP1 counter 0, PAFAH1B2 FP inh 26*, PAFAH1B3 FP inh 0 and pPAFAH inh -1.
COc1cc(/C=C/C(=O)OCC(=O)NC2CCCCCCC2)ccc1O was read as PAFAH2 inh 76*, PAFAH1B2 FP inh 5, PAFAH1B3 FP inh -8 and pPAFAH inh 27*.
Screening Cc1ccc(C2=NOC(C)(c3nnc(-c4ccncc4)o3)C2)cc1 (stereo not drawn) returned PP5 inh 3, PAFAH2 inh 0, PP1 counter 2, PAFAH1B2 FP inh -1, PAFAH1B3 FP inh 14 and pPAFAH inh 1.
`Cc1ccc2c(c1)C(=O)C(=O)N2CCCOc1ccccc1C` gave PP5 inh 2, PAFAH2 inh 4, PP1 counter 15*, PAFAH1B2 FP inh 3, PAFAH1B3 FP inh 2 and pPAFAH inh 6.
Screening NC(=O)CCC(NS(=O)(=O)c1ccc(Cl)cc1)C(=O)NCc1ccc(Cl)cc1 (stereo not drawn) returned PP5 inh 3, PAFAH2 inh 2, PP1 counter 0, PAFAH1B2 FP inh 24*, PAFAH1B3 FP inh 4 and pPAFAH inh 1.
`Nc1c(/C=C2/C=CC(=O)C(O)=C2)c(=O)nc2sc(CC(=O)N3CCCCC3)nn12` gave PP5 inh -1, PAFAH2 inh 35*, PP1 counter 2, PAFAH1B2 FP inh 54*, PAFAH1B3 FP inh 19 and pPAFAH inh 32*.
Screening CCCCCCC1CC(CCC(=O)Nc2ccc([N+](=O)[O-])cc2)C(=O)O1 (stereo not drawn) returned PP5 inh 0, PAFAH2 inh 0, PP1 counter -4, PAFAH1B2 FP inh 2, PAFAH1B3 FP inh 8 and pPAFAH inh 5.
Screening O=C(O)C1CCCN(S(=O)(=O)c2ccc(Br)s2)C1 (stereo not drawn) returned PP5 inh -1, PAFAH2 inh 5, PP1 counter -1, PAFAH1B2 FP inh 12, PAFAH1B3 FP inh 8 and pPAFAH inh 4.
For CCOC(=O)c1cc(CC)sc1NC(=O)COC the results were PP5 inh 0, PAFAH2 inh 2, PP1 counter -5, PAFAH1B2 FP inh 3, PAFAH1B3 FP inh 13 and pPAFAH inh 10.
Screening Cc1cc(C(=O)N/N=C/c2c3ccccc3cc3ccccc23)n[nH]1 returned PP5 inh 2, PAFAH2 inh 7, PP1 counter 4, PAFAH1B2 FP inh 6, PAFAH1B3 FP inh 12 and pPAFAH inh 8.
For O=C(NCc1ccccn1)c1n[nH]c(=O)c2ccccc12 the results were PP5 inh -4, PAFAH2 inh 0, PP1 counter 2, PAFAH1B2 FP inh -1, PAFAH1B3 FP inh 5 and pPAFAH inh 4.
Cc1ccn2c(=O)nc(SCC(=O)N3CCC(C)CC3)nc2c1 was read as PP5 inh -1, PAFAH2 inh 6, PP1 counter -6, PAFAH1B2 FP inh 1, PAFAH1B3 FP inh 2 and pPAFAH inh 26*.
Screening CCCCCn1c(N2CCC(Cc3ccccc3)CC2)nc2c1c(=O)[nH]c(=O)n2C returned PP5 inh 7, PAFAH2 inh 2, PP1 counter 16*, PAFAH1B2 FP inh 16, PAFAH1B3 FP inh -3 and pPAFAH inh 12.
Screening COc1ccc(/C=C2\SC(=S)N(CC(=O)NC3C=CS(=O)(=O)C3)C2=O)cc1 (stereo not drawn) returned PP5 inh 0, PAFAH2 inh -14, PP1 counter 16*, PAFAH1B2 FP inh -7, PAFAH1B3 FP inh -3 and pPAFAH inh 3.
Screening C=CCn1c(SCC(=O)c2ccc(O)c(O)c2)nnc1-c1cccc(OC)c1 returned PP5 inh -1, PAFAH2 inh 24, PP1 counter -6, PAFAH1B2 FP inh 6, PAFAH1B3 FP inh 12 and pPAFAH inh 28*.
CCCNC(=O)c1ccc2c(=O)c(O)c(-c3ccsc3)[nH]c2c1 was read as PP5 inh 1, PAFAH2 inh -16, PP1 counter 2, PAFAH1B2 FP inh 27*, PAFAH1B3 FP inh 38* and pPAFAH inh 15.
CCC(Sc1nnc(-c2ccc(C)c(Cl)c2)n1CC)C(=O)Nc1nccs1 (stereo not drawn) was read as PP5 inh 1, PAFAH2 inh -5, PP1 counter 4, PAFAH1B2 FP inh 2, PAFAH1B3 FP inh -8 and pPAFAH inh 2.
